Bioassay records from PubChem BioAssay.
A selection: hits, their analogues and other compounds. The true share with any hit is near 9.2%.
FLuc modulator = qHTS profiling assay for firefly luciferase inhibitor/activator using purifed enzyme and Km concentrations of substrates (counterscreen for miR-21 project); Luciferin 4-monooxygenase (Photinus pyralis), P08659; purified FLuc, Km substrates, luminescence inhibition; Potency, µM (titrated, usually from 57.5 µM), for the others: at the top dose activity change, negative = inhibition, hits mostly inhibitors; hit rate 6.9% among 360,000;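 further: plate controls were vehicle for no effect and reference inhibitor for full effect; nearly all actives have a fitted effect of over 55% in size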
Target sequence (P08659 whole entry, looked up): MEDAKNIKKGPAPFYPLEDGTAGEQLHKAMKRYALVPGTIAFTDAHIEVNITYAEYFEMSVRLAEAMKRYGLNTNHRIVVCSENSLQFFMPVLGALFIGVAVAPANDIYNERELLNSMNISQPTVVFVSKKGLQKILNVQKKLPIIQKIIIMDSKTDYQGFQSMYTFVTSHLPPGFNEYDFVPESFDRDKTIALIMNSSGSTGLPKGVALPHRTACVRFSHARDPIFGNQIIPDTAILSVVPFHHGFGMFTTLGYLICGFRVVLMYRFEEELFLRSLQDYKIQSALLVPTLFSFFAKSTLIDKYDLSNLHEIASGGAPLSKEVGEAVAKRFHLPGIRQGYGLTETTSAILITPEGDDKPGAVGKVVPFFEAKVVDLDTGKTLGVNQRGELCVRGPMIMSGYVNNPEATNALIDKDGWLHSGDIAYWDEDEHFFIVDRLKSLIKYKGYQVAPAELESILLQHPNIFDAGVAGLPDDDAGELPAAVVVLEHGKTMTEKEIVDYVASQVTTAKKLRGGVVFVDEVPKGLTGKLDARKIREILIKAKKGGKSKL
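Biochemical qHTS of compounds, final roughly 60 µM downward over six points, against 10 nM purified firefly luciferase using Km concentrations of substrates (10 uM D-luciferin, 10 uM ATP) in Tris acetate pH 7.5 buffer; luminescence output.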
NPC1 promoter act = qHTS Assay for NPC1 Promoter Activators; Huh7 NPC1 promoter luciferase reporter, 24 h; Potency, µM (doses to about 9.22 µM), without a hit: at the highest dose activation, most hits filed as activators; hit rate 2.4% among 320,000; AID 485313, 2010; further: % of control where 0% means no effect; nearly all actives have a fitted effect of over 60% in size
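Huh7 cells stably carrying NPC1 promoter–luciferase, plated in Opti-MEM with 10% FBS for 2 h, were exposed to compound in DMSO for 24 h at 37 °C; luciferase reagent was added for 10 min and luminescence read.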
ELG1 DNA repair = qHTS screen for small molecules that inhibit ELG1-dependent DNA repair in human embryonic kidney (HEK293T) cells expressing luciferase-tagged ELG1; hit rate 2.3% among 330,000; Potency, µM (doses to about 46.1 µM), for the others: at the top dose activity change, negative = inhibition, actives largely listed as inhibitors; HEK293T ELG1-luciferase reporter, luminescence, 16 h; DNA damage induced by 5-fluorouridine; further: on the % scale 0 is the no-effect control and ±100 the full control effect; nearly all actives have a fitted effect of over 55% in size
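Step one: seed 2,000 cells per well. Step two: pin-transfer compound or DMSO alongside 5-fluorouridine. Step three: incubate 16 hr, 37 °C, 5% CO2. Step four: add ONE-Glo, wait 30 min, read luminescence.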
ELG1 genotoxic = qHTS screen for small molecules that induce genotoxicity in human embryonic kidney (HEK293T) cells expressing luciferase-tagged ELG1. HEK293T ELG1-luciferase reporter, luminescence, 16 h. Potency, µM (titrated, usually from 46 µM), for inactives: top-dose activity change, positive = activation, actives largely listed as activators. hit rate 1.3% among 330,000; further: % of control where 0% means no effect; nearly all actives have a fitted effect of over 60% in size
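Genotoxic stress is detected as increased luminescence from luciferase-tagged ELG1 in HEK293T cells, measured with ONE-Glo after a 16 hr treatment at 37 °C.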
Rab9 prom act = qHTS Assay for Rab9 Promoter Activators; Huh7 Rab9 promoter-luciferase reporter, luminescence, 24 h; Potency, µM (top dose mostly 9.22 µM), for the others: top-dose activation, negative = inhibition, actives largely listed as activators; hit rate 2.8% among 320,000; AID 485297, 2010; further: % of control where 0% means no effect; nearly all actives have a fitted effect of over 60% in size
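Steps: seed 1500 Huh7 Rab9-luc cells per well, rest 2 h at 37 °C; add compound in DMSO; incubate 24 h; add luciferase reagent, 10 min ambient; read luminescence.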
SMN2 splice enh = qHTS Assay for Enhancers of SMN2 Splice Variant Expression. Potency, µM (top dose mostly 46.1 µM), without a hit: top-dose activity change, positive = activation, actives largely listed as activators. hit rate 2.8% among 210,000. AID 1458, 2008. HEK293 SMN2-luciferase splicing reporter, luminescence, 30-36 h; further: % of control where 0% means no effect; nearly all actives have a fitted effect of over 55% in size
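HEK293 cells carry an SMN2 minigene-luciferase reporter in which exon 7 inclusion puts luciferase in frame. Cells were seeded at 2000 cells/well, attached for 10-12 hours, then exposed to compounds for 30-36 hours at 37C before ONE-Glo luminescence.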
The depositor's hits bear a star; u = inconclusive; x = no result given; [ ] = another dose, or the depositor's remark. The call rests on the fitted dose curve; in most records, active means well fitted curve in the direction sought with a large enough effect; inconclusive means small, poorly fitted or top-dose-only effect, or another doubt; inactive means no such curve, though single readings can be large; an effect the other way counts as inactive or inconclusive. Potency means the concentration at half of the fitted maximal effect.

SMILES | FLuc modulator | NPC1 promoter act | ELG1 DNA repair | ELG1 genotoxic | Rab9 prom act | SMN2 splice enh
O=C(CN1C(=O)S/C(=C\C=C\c2ccccc2)C1=O)Nc1ccc(C(=O)O)cc1 | 6µM* | 3% | 1% | 8% | 3% | x
COc1ccc(S(=O)(=O)NCC(c2ccco2)N2CCN(c3ccc(F)cc3)CC2)cc1C (stereo not given) | 2% | x | x | x | x | x
CCN(c1ccccc1)S(=O)(=O)c1nnc(NC(=O)C(C)(C)C)s1 | 2% | 1% | 7.3µM* | -1% | -4% | x
Cc1cccc(-n2cnc3sc(C)c(C)c3c2=O)c1 | -12% | 1% | u | 8% | 12% | x
CC(=O)c1ccc(NS(=O)(=O)c2ccc(C)cc2)cc1 | 1% | 1% | 23% | 5% | -1% | -13%
Nc1nc(-c2ccc(-c3ccccc3)cc2)cs1 | 2.4µM* | 0.79µM* | u | u | 0.4µM* | 0.5µM*
CCCc1ccc2oc(C(=O)N(C)Cc3cnccn3)c(C)c2c1 | -5% | 2% | 0% | 12% | 1% | x
COCCn1c(-c2ccccc2Cl)nc2c(c(=O)c3ccccc3n2C)c1=O | 0% | -3% | -1% | -1% | -3% | -1%
Cc1cccc(NC(=O)Cn2c(=O)n(Cc3ccco3)c(=N)c3c4c(sc32)COC(C)(C)C4)c1 | 4% | -3% | u | -6% | 0% | 3%
COC(=O)c1cc(NC(=O)/C=C/c2ccc3c(c2)OCO3)cc(C(=O)OC)c1 | 0% | -2% | u | 4% | -2% | u
CCOC(=O)Cc1c(C)nc2cc(-c3ccc(C(C)(C)C)cc3)[nH]n2c1=O | 11µM* | 1% | u | u | 10% | -5%
CCCn1nc(C(=O)N2CCN(S(=O)(=O)c3ccc(C)c(C)c3)CC2)c2ccccc2c1=O | 0% | -1% | 23µM* | -9% | -5% | x
CN(c1ccccc1)S(=O)(=O)c1cc(C(=O)NCCCn2ccnc2)ccc1Cl | 4% | 1% | -1% | -1% | -4% | x
COc1ccc(-c2ncc3ccccn23)cc1 | u | 5% | u | 11% | u | u
COc1cccc(NC(=O)c2ccc3c(c2)CCCC3)c1 | 1.2µM* | 1.4µM* | u | 2.6µM* | 1.4µM* | x
Fc1ccccc1Nc1nc(-c2ccncc2)nc2ccccc12 | -1% | -1% | 2.6µM* | -6% | -1% | 15%
CCC(=O)Nc1cc(C(=O)OCC(=O)c2ccccc2Cl)ccc1C | 8.5µM* | u | u | u | 3.5µM* | x
C=CCn1c(C)csc1=Nc1ccccc1C | u | -1% | 16% | 3% | 10% | 19%
CCCOc1ccc(C(CC(=O)O)NC(=O)c2sc3ccccc3c2Cl)cc1 (stereo not given) | 15µM* | -1% | u | 2% | 20% | x
O=C1C(=O)c2ccc(-c3ccccc3)cc2-c2ccccc21 | 3% | -42% | 9.2µM* | -13% | -38% | -99%
Cc1ccc2nc3c(c(Nc4cccc(O)c4)c2c1)CCC3 | 0% | 11% | -17% | -2% | -2% | x
COc1ccc2c(c1)CCc1c(C(=O)NCc3cccnc3)noc1-2 | u | 26% | u | 21µM* | 15% | -1%
CCCn1c(CCC(=O)Nc2ccccc2Cc2ccccc2)nc2cc(S(=O)(=O)N3CCOCC3)ccc21 | 0% | 0% | 12µM* | 2% | 1% | -11%
Cc1cccc(NC(=O)CSc2nnc(N)s2)c1 | -3% | x | x | x | x | u
